Assay outcomes (PubChem BioAssay)
Most compounds without a hit are left out; they make up all but 2.2% or so of the library.
EBV LMP1 NFkB – EBV LMP1-driven NF-kappaB luciferase reporter inhibitors, primary screen, cell-based, luminescence, single point | inhibition, % at 12.5 µM | 0.69% of 350,000 active | LMP1-induced NF-kappaB luciferase reporter cells; in the data active = inhibition above about 41%; inconclusive = no clear call, values can overlap the other calls;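 note: 0% = neutral control wells and 100% = reference inhibitor control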
TRPM1 prom inh – inhibitors of MITF-dependent TRPM1 promoter reporter, primary screen, cell-based, SK-MEL-5, single point, luciferase. SK-MEL-5 TRPM1 promoter luciferase, 24 h. inhibition, % at 12.5 µM. 0.83% of 330,000 active. AID 488899, 2010;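 active = mean inhibition across replicates of 60% or more, whatever share of single replicates reaches that level; inconclusive = some that reach 60%, reason not given; inactive = mean inhibition across replicates below 60%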
PAX8 inh HTS – inhibitors of PAX8-driven TPO luciferase reporter, primary screen, RMG-I cells, single concentration. 1.2% of 360,000 active. SteadyGlo, 24 h. inhibition, % at 12.6 µM;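 active = mean replicate inhibition at least 60% with every replicate also reaching 60%; inconclusive = only one of the two criteria is met; inactive = mean below 60% and not all replicates reaching 60%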;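 note: luciferase light reporting Pax8 driven TPO promoter activity; plate controls were median of neutral control wells for no effect and mitoxantrone controls for full effect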
LGR2 antag – inhibitors of bursicon-induced LGR2 CRE-luciferase signal, primary screen, cell-based, HEK293, CRE-luciferase reporter, bursicon stimulation | Drosophila bursicon receptor LGR2 (rickets) | AID 720647, 2013 | 0.35% of 380,000 active | inhibition, % at 9.99 µM | bursicon-stimulated, 4 h;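 active = drop in luminescence signal, shown as inhibition above about 50% in the replicate tests, limit read from the data, passing the limit was not always enough; inconclusive = probably only some replicates passing the limit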;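 note: agonist challenge used bursicon conditioned medium at about half maximal strength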
Shn3 3UTR inh – reduction of Shn3 3'UTR firefly luciferase signal, primary screen, Schnurri-3 inhibitor project, cell-based, Clone20 osteoblasts, set 2; Clone20 osteoblast Shn3 3'UTR firefly luciferase, 24 h; inhibition, % at 12.5 µM; 0.52% of 360,000 active;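 active = mean inhibition of at least 75% with every replicate also reaching 75%; inconclusive = mean inhibition at least 75% but some replicate below; inactive = mean inhibition below 75%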;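 note: 0% = median of neutral control wells and 100% = pilot-screen positive control compound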
EWS-Fli inh – EWS/Fli-driven NR0B1 reporter inhibitors, primary screen, A673 cells, NR0B1 luciferase, luminescence, MLPCN library; 0.67% of 350,000 active; inhibition, % at 12.6 µM; viability-normalised;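 active = mean inhibition of at least 50% after viability correction, with every replicate also passing that limit; inconclusive = mean reaches 50% but only one of two replicates passes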;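 note: firefly luciferase signal divided by Alamar Blue viability fluorescence both relative to DMSO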
An asterisk follows results filed as active.

How did O=C(C1CCCC1)N1CC2(C1)[C@H](c1ccccc1)[C@@H](CO)N2C(=O)c1cccnc1 do in these assays?
LGR2 antag: 9.8; EWS-Fli inh: 3.0

What do the screens show for `C[C@@H]1CCCCO[C@@H](CN(C)Cc2ccc(C(F)(F)F)cc2)[C@@H](C)CN([C@H](C)CO)C(=O)c2cc(NC(=O)Nc3ccc(C(F)(F)F)cc3)ccc2O1`?
PAX8 inh HTS: 2.6; LGR2 antag: -9.6; EWS-Fli inh: -18.1

How did CCCCC(=O)NC(c1ccccc1OC)c1ccc2cccnc2c1O (stereo unspecified) do in these assays?
EBV LMP1 NFkB: 66.4*; TRPM1 prom inh: 78.1*; PAX8 inh HTS: 87.7*; LGR2 antag: 19.9; Shn3 3UTR inh: 93.9*; EWS-Fli inh: 40.1

What do the screens show for `c1ccc(N=Nc2ccc(C3=NCCO3)cc2)cc1`?
EBV LMP1 NFkB: 8.4; PAX8 inh HTS: -43.6; LGR2 antag: 80.9*; Shn3 3UTR inh: 0.3; EWS-Fli inh: 43.2

What do the screens show for `C[C@@H]1CN([C@@H](C)CO)C(=O)Cc2cc(NC(=O)Cc3cn(C)c4ccccc34)ccc2O[C@H]1CN(C)Cc1ccc(C(F)(F)F)cc1`?
PAX8 inh HTS: 71.0*; LGR2 antag: 8.8; EWS-Fli inh: 16.9

What do the screens show for `CCCNC(=O)N(C)C[C@@H]1Oc2cc(C#CCC(C)C)ccc2S(=O)(=O)N([C@@H](C)CO)C[C@H]1C`?
LGR2 antag: -1.7; EWS-Fli inh: 10.5

What do the screens show for `Nc1ccc(CCNc2ncnc3c2ncn3[C@@H]2O[C@H](CO)[C@@H](O)[C@H]2O)cc1`?
EBV LMP1 NFkB: 83.7*; TRPM1 prom inh: 9.0; PAX8 inh HTS: 5.3; LGR2 antag: 4.3; Shn3 3UTR inh: 5.4; EWS-Fli inh: 2.6

How did C[C@@H]1CCCCO[C@@H](CN(C)Cc2ccc(C(F)(F)F)cc2)[C@H](C)CN([C@H](C)CO)C(=O)c2cc(NS(=O)(=O)c3cccs3)ccc2O1 do in these assays?
PAX8 inh HTS: 89.0*; LGR2 antag: 5.7; EWS-Fli inh: 8.8

How did CN1[C@H](C(=O)NCC2CC2)[C@@H](CO)[C@@H]2Cn3c(ccc(-c4ccc(F)cc4)c3=O)[C@@H]21 do in these assays?
PAX8 inh HTS: -11.2; LGR2 antag: 4.5; EWS-Fli inh: -1.3

Results for CC(C)CC(NC(=O)c1ccc(Cl)cc1)C(=O)OCC(=O)c1ccc2c(c1)NC(=O)CO2 (stereo unspecified) ?
EBV LMP1 NFkB: -23.7; TRPM1 prom inh: 56.2; LGR2 antag: -4.7; Shn3 3UTR inh: 87.5*

What do the screens show for `COc1ccc(NC(=O)Nc2ccc3c(c2)CC(=O)N([C@@H](C)CO)C[C@H](C)[C@@H](CN(C)Cc2ccc(C(F)(F)F)cc2)O3)cc1`?
PAX8 inh HTS: 69.7*; LGR2 antag: -10.5; EWS-Fli inh: 15.0

What do the screens show for `COc1ccc(NC(=O)N2CC[C@@H]3[C@H]2c2cc(-c4ccc(F)cc4)ccc2N(C)[C@H]3CO)cc1`?
PAX8 inh HTS: 71.0*; LGR2 antag: 3.2; EWS-Fli inh: -5.9

What do the screens show for `C[C@@H]1CN([C@@H](C)CO)C(=O)Cc2cc(NC(=O)CCCCCC(=O)Nc3ccccc3N)ccc2O[C@H]1CN(C)C`?
PAX8 inh HTS: -11.5; LGR2 antag: 10.5

Results for C[C@@H]1CN([C@H](C)CO)C(=O)c2cc(C#Cc3ccccn3)cnc2O[C@H]1CN(C)C(=O)c1cnccn1 ?
PAX8 inh HTS: 10.5; LGR2 antag: -0.2; EWS-Fli inh: -6.2

Results for CN(C)C(=O)C[C@@H]1C[C@@H]2c3cc(NS(=O)(=O)c4ccc(F)cc4)ccc3O[C@@H]2[C@H](CO)O1 ?
PAX8 inh HTS: -10.0; LGR2 antag: 14.9; EWS-Fli inh: 7.8

Results for CN1C(=O)c2cc(NS(=O)(=O)c3ccc(Cl)cc3)ccc2OC[C@H]2O[C@@H](CC(=O)N3CCc4ccccc4C3)CC[C@@H]21 ?
PAX8 inh HTS: 74.3*; LGR2 antag: 11.3; EWS-Fli inh: 19.1

What do the screens show for `COC1=C(N)C(=O)c2nc(C)ccc2C1=O`?
EBV LMP1 NFkB: 0.7; TRPM1 prom inh: 113.0*; PAX8 inh HTS: -5.3; LGR2 antag: -7.1; Shn3 3UTR inh: -42.8; EWS-Fli inh: -68.4
